Values joined by “and” are separate entries in the source; they are usually repeats but may differ in a detail not shown here. Equal values may be shown once. About 2,000 (36%) of roughly 5,500 compounds were called active. Inconclusive results (about 18%) are left out. No stated cut-off is given here; in the data, active means normalized growth mostly below about 0.91 (no sharp cut-off); inconclusive means no clear call, values can overlap the other calls; inactive means mostly above about 0.92. Some of the results follow.
Test: chemical genetic growth profiling, strain panel (AID 1159580);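 further: tested at 20 µM; growth read once vehicle control cultures reached saturation at 30 °C; 1 = growth at the plate median or of vehicle wells; lower values mean less growth of the strain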
Settings: S. cerevisiae deletion strains, growth OD

Measured: normalized growth

Cc1cc(O)c2c(c1)C(=O)c1cccc(O)c1C2=O
active: locus YDR137W, strain rgp1, hits give low values 0.791 | locus YDR195W, strain ref2 1.18 [resistant] | locus YLR262C, strain YPT6 (second series), hits give low values 0.857 | locus YOR270C, strain vph1, hits give low values 0.772 | locus YPL051W, strain arl3, hits give low values 0.891
inactive: locus YAL013W, strain DEP1, hits give low values 0.971 | locus YAL021C, strain ccr4, hits give low values 0.991 | locus YAL026C, strain drs2, hits give low values 0.974 | locus YAL030W, strain snc1, hits give low values 1 | locus YBL061C, strain skt5, hits give low values 0.999 | locus YBR009C, strain hhf1, hits give low values 0.98 | locus YBR021W, strain FUR4, hits give low values 1.05 | locus YBR023C, strain chs3, hits give low values 1.01 | locus YBR171W, strain sec66, hits give low values 0.996 | locus YBR229C, strain ROT2, hits give low values 0.996 | locus YBR231C, strain swc5, hits give low values 0.967 | locus YBR279W, strain paf1, hits give low values 1 | locus YCL011C, strain gbp2, hits give low values 1 | locus YCL016C, strain dcc1, hits give low values 1 | locus YCL029C, strain bik1, hits give low values 0.992 | locus YCL061C, strain MRC1, hits give low values 1 | locus YCL069W, strain vba3, hits give low values 1 | locus YCR088W, strain abp1, hits give low values 1 | locus YDL005C, strain med2, hits give low values 1.01 | locus YDL035C, strain GPR1, hits give low values 0.975 | locus YDL040C, strain nat1, hits give low values 0.985 | locus YDL074C, strain BRE1, hits give low values 0.935 | locus YDL101C, strain DUN1, hits give low values 0.997 | locus YDL185W, strain tfp1, hits give low values 0.987 | locus YDL192W, strain arf1, hits give low values 0.967 | locus YDR001C, strain nth1, hits give low values 0.998 | locus YDR069C, strain doa4, hits give low values 0.99 | locus YDR101C, strain arx1, hits give low values 0.975 | locus YDR159W, strain sac3, hits give low values 1 | locus YDR162C, strain NBP2, hits give low values 0.969 | locus YDR297W, strain sur2, hits give low values 0.999 | locus YDR318W, strain mcm21, hits give low values 0.989 | locus YDR334W, strain swr1, hits give low values 0.993 | locus YDR335W, strain msn5, hits give low values 0.989 | locus YDR388W, hits give low values 0.994 | locus YDR392W, strain spt3, hits give low values 0.82 | locus YDR502C, strain sam2, hits give low values 1.01 | locus YEL003W, strain gim4, hits give low values 0.988 | locus YEL037C, strain rad23, hits give low values 0.982 | locus YEL061C, strain CIN8 (second series), hits give low values 0.99 | locus YEL061C, strain CIN8, hits give low values 0.993 | locus YER015W, strain faa2, hits give low values 1.01 | locus YER016W, strain bim1, hits give low values 1 | locus YER110C, hits give low values 1 | locus YER111C, strain swi4, hits give low values 1 | locus YER155C, strain BEM2 (second series), hits give low values 0.985 | locus YER155C, strain BEM2, hits give low values 1.01 | locus YER167W, strain BCK2, hits give low values 0.995 | locus YFR010W, strain ubp6, hits give low values 0.971 | locus YGL078C, strain dbp3, hits give low values 1.02 | locus YGL086W, strain mad1, hits give low values 0.965 | locus YGL167C, strain pmr1, hits give low values 0.987 | locus YGL173C, strain kem1, hits give low values 1 | locus YGL227W, strain vid30, hits give low values 1.01 | locus YGL240W, strain doc1, hits give low values 0.963 | locus YGL248W, strain PDE1, hits give low values 0.981 | locus YGL253W, strain hxk2, hits give low values 0.985 | locus YGR078C, strain PAC10, hits give low values 0.964 | locus YGR135W, strain pre9, hits give low values 1.01 | locus YGR252W, strain gcn5, hits give low values 1.03 | locus YHR013C, strain ard1, hits give low values 1 | locus YHR027C, strain rpn1, hits give low values 0.998 | locus YHR030C, strain SLT2, hits give low values 0.981 and 1.02 | locus YHR079C, strain IRE1 (second series), hits give low values 0.995 | locus YHR079C, strain IRE1, hits give low values 1.06 | locus YHR094C, strain hxt1, hits give low values 1.01 | locus YHR129C, strain ARP1, hits give low values 1 | locus YHR142W, strain chs7, hits give low values 0.964 | locus YHR200W, strain rpn10, hits give low values 0.994 | locus YIL066C, strain RNR3, hits give low values 0.991 | locus YIL073C, strain SPO22, hits give low values 0.935 | locus YIL125W, strain kgd1, hits give low values 1 | locus YIR030C, strain dcg1, hits give low values 1.01 | locus YJL092W, strain hpr5, hits give low values 1.01 | locus YJL095W, strain BCK1 (second series), hits give low values 0.999 | locus YJL095W, strain BCK1, hits give low values 0.914 and 1.05 | locus YJL115W, strain asf1, hits give low values 0.996 | locus YJL129C, strain trk1, hits give low values 1.01 | locus YJL134W, strain LCB3, hits give low values 1 | locus YJL154C, strain vps35, hits give low values 0.997 | locus YJL164C, strain tpk1, hits give low values 0.996 | locus YJL166W, strain qcr8, hits give low values 0.983 | locus YJL168C, strain set2, hits give low values 1 | locus YJL187C, strain SWE1 (second series), hits give low values 0.954 | locus YJL187C, strain SWE1, hits give low values 0.995 | locus YJR043C, strain POL32, hits give low values 0.977 | locus YJR066W, strain TOR1, hits give low values 0.979 | locus YKL009W, strain mrt4, hits give low values 1.02 | locus YKL068W, hits give low values 1.02 | locus YKL085W, strain MDH1 (second series), hits give low values 1.01 | locus YKL085W, strain MDH1, hits give low values 1.01 | locus YKL160W, strain elf1, hits give low values 0.995 | locus YKL190W, strain CNB1, hits give low values 0.991 | locus YKR001C, strain vps1, hits give low values 0.928 | locus YKR026C, strain gcn3, hits give low values 1.02 | locus YKR091W, strain srl3, hits give low values 1 | locus YLL001W, strain dnm1, hits give low values 1.01 | locus YLL026W, hits give low values 1 | locus YLL041C, strain sdh2, hits give low values 1.01 | locus YLR027C, strain aat2, hits give low values 1.01 | locus YLR039C, strain RIC1, hits give low values 0.818 | locus YLR058C, strain SHM2, hits give low values 0.972 | locus YLR102C, strain apc9, hits give low values 1.01 | locus YLR113W, strain HOG1, hits give low values 1.07 | locus YLR221C, strain rsa3, hits give low values 1.01 | locus YLR258W, strain gsy2, hits give low values 0.991 | locus YLR268W, strain sec22, hits give low values 0.933 | locus YLR320W, strain mms22, hits give low values 0.949 | locus YLR330W, strain CHS5, hits give low values 0.986 | locus YLR342W, strain FKS1 (second series), hits give low values 0.984 | locus YLR342W, strain FKS1, hits give low values 1.01 | locus YLR357W, strain rsc2, hits give low values 1.03 | locus YLR370C, strain arc18, hits give low values 1.02 | locus YLR371W, strain rom2, hits give low values 0.963 | locus YLR384C, strain iki3, hits give low values 0.998 | locus YLR418C, strain cdc73, hits give low values 0.936 | locus YML016C, strain PPZ1, hits give low values 0.997 | locus YML032C, strain rad52, hits give low values 0.935 | locus YML120C, strain ndi1, hits give low values 0.998 | locus YML124C, strain tub3, hits give low values 1.01 | locus YMR058W, strain fet3, hits give low values 0.98 | locus YMR078C, strain ctf18, hits give low values 0.988 | locus YMR125W, strain sto1, hits give low values 1.05 | locus YMR129W, hits give low values 0.999 | locus YMR205C, strain PFK2, hits give low values 1.03 | locus YMR223W, strain ubp8, hits give low values 0.968 | locus YMR231W, strain pep5, hits give low values 0.999 | locus YMR263W, strain SAP30, hits give low values 0.982 | locus YMR307W, strain GAS1, hits give low values 0.883 | locus YNL067W, strain RPL9B, hits give low values 0.99 | locus YNL071W, strain lat1, hits give low values 0.996 | locus YNL183C, strain NPR1, hits give low values 0.974 | locus YNL209W, strain ssb2, hits give low values 0.988 | locus YNL233W, strain BNI4, hits give low values 0.966 | locus YNL248C, strain rpa49, hits give low values 0.948 | locus YNL250W, strain rad50, hits give low values 1.04 | locus YNL271C, strain bni1, hits give low values 1 | locus YNL298W, strain CLA4, hits give low values 1.02 | locus YNL307C, strain MCK1, hits give low values 1.01 | locus YNL322C, strain KRE1 (second series), hits give low values 1.02 | locus YNR049C, strain mso1, hits give low values 1.01 | locus YNR052C, strain pop2, hits give low values 0.961 | locus YOL012C, strain htz1 1.1 | locus YOL147C, strain pex11, hits give low values 0.994 | locus YOR001W, strain rrp6, hits give low values 0.983 | locus YOR061W, strain CKA2, hits give low values 1 | locus YOR069W, strain VPS5, hits give low values 0.999 | locus YOR070C, strain gyp1, hits give low values 1.02 | locus YOR080W, strain dia2, hits give low values 0.996 | locus YOR083W, strain WHI5, hits give low values 0.999 | locus YOR106W, strain vam3, hits give low values 0.965 | locus YOR136W, strain idh2, hits give low values 1.01 | locus YOR144C, strain elg1, hits give low values 0.998 | locus YOR184W, strain ser1, hits give low values 0.946 | locus YOR231W, strain MKK1, hits give low values 1.09 | locus YOR265W, strain rbl2, hits give low values 0.996 | locus YOR290C, strain snf2, hits give low values 0.967 | locus YOR316C, strain cot1, hits give low values 1.02 | locus YPL078C, strain atp4, hits give low values 0.96 | locus YPL106C, strain sse1, hits give low values 0.974 | locus YPL240C, strain hsp82, hits give low values 1 | locus YPL256C, strain CLN2, hits give low values 1.09 | locus YPR119W, strain clb2, hits give low values 1 | locus YPR141C, strain kar3, hits give low values 1.03 | locus YPR163C, strain tif3, hits give low values 1 | locus YPR167C, strain met16, hits give low values 0.998 | strain wtn01, hits give low values 0.97
